PubChem BioAssay
Activity calls are given as the source filed them.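 How the source made its calls, unless noted: active means normalized viability below 100% at a tested concentration; inactive means the rest.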

What was measured:
[1] = viability loss with induced miR-34 in A549 – imaging, A549 dox-inducible miR-34, nuclei and caspase counts, primary screen (AID 1347080;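 active means compounds whose cell count with miR-34 switched on is under 0.7 times the count with it off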); conditions: A549 miR-34 inducible, Hoechst nuclei count, 48 h
[2] = MELAS cybrid and Rieske KO viability enhancers – cell-based, MELAS cybrids, Rieske KO mouse fibroblasts, CellTiter-Glo, primary screen (AID 1508586;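 active means mean z-score across replicates of 1.96 or higher in either the MELAS or the Rieske mutant cell line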;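 further: z relative to plate mean and SD of compound and empty wells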); conditions: low glucose
[3] = drug combination growth inhibition, ovarian cancer – cell-based, oncology-focused library, rucaparib conditional, profiling panel (AID 1508598); conditions: patient-derived ovarian cancer cells, CellTiter-Glo viability, 144 h, stronger effect = lower value
[4] = stronger effect = lower value, cell number ratio, induced over uninduced
[5] = measured here: relative caspase fold change +Dox/-Dox
[6] = measured here: total cells with miR-34 induction, stronger effect = lower value
[7] = measured here: total cells without miR-34 induction
[8] = MELAS cybrid survival, CellTiter-Glo 48 h, stronger effect = higher value
[9] = Rieske KO mouse fibroblast survival, CellTiter-Glo 72 h
[10] = at 0.000305 µM, OCI-C5x cells, with rucaparib 10 µM, 100% = cells with rucaparib alone
[11] = at 0.000305 µM, OCI-C5x cells, without rucaparib
[12] = at 0.000305 µM, OCI-P5x cells, with rucaparib 20 µM, 100% = cells with rucaparib alone
[13] = at 0.000305 µM, OCI-P5x cells, without rucaparib
[14] = at 0.00122 µM, OCI-C5x cells, with rucaparib 10 µM, 100% = cells with rucaparib alone
[15] = at 0.00122 µM, OCI-C5x cells, without rucaparib
[16] = at 0.00122 µM, OCI-P5x cells, with rucaparib 20 µM, 100% = cells with rucaparib alone
[17] = at 0.00122 µM, OCI-P5x cells, without rucaparib
[18] = at 0.00488 µM, OCI-C5x cells, with rucaparib 10 µM, 100% = cells with rucaparib alone
[19] = at 0.00488 µM, OCI-C5x cells, without rucaparib
[20] = at 0.00488 µM, OCI-P5x cells, with rucaparib 20 µM, 100% = cells with rucaparib alone
[21] = at 0.00488 µM, OCI-P5x cells, without rucaparib
[22] = at 0.0195 µM, OCI-C5x cells, with rucaparib 10 µM, 100% = cells with rucaparib alone
[23] = at 0.0195 µM, OCI-C5x cells, without rucaparib
[24] = at 0.0195 µM, OCI-P5x cells, with rucaparib 20 µM, 100% = cells with rucaparib alone
[25] = at 0.0195 µM, OCI-P5x cells, without rucaparib
[26] = at 0.0781 µM, OCI-C5x cells, with rucaparib 10 µM, 100% = cells with rucaparib alone
[27] = at 0.0781 µM, OCI-C5x cells, without rucaparib
[28] = at 0.0781 µM, OCI-P5x cells, with rucaparib 20 µM, 100% = cells with rucaparib alone
[29] = at 0.0781 µM, OCI-P5x cells, without rucaparib
[30] = at 0.313 µM, OCI-C5x cells, with rucaparib 10 µM, 100% = cells with rucaparib alone
[31] = at 0.313 µM, OCI-C5x cells, without rucaparib
[32] = at 0.313 µM, OCI-P5x cells, with rucaparib 20 µM, 100% = cells with rucaparib alone
[33] = at 0.313 µM, OCI-P5x cells, without rucaparib
[34] = at 1.25 µM, OCI-C5x cells, with rucaparib 10 µM, 100% = cells with rucaparib alone
[35] = at 1.25 µM, OCI-C5x cells, without rucaparib
[36] = at 1.25 µM, OCI-P5x cells, with rucaparib 20 µM, 100% = cells with rucaparib alone
[37] = at 1.25 µM, OCI-P5x cells, without rucaparib
[38] = at 5 µM, OCI-C5x cells, with rucaparib 10 µM, 100% = cells with rucaparib alone
[39] = at 5 µM, OCI-C5x cells, without rucaparib
[40] = at 5 µM, OCI-P5x cells, with rucaparib 20 µM, 100% = cells with rucaparib alone
[41] = at 5 µM, OCI-P5x cells, without rucaparib

Nc1nccc2c1ncn2C1C=C(CO)C(O)C1O (stereo not given)
4640: cell count [1, 6]
0.366: fold change [1, 5]
4800: cell count [1, 7]
-1.41: z-score [2, 9]
inactive: fold change [1, 4] 0.968 | z-score [2, 8] -0.724

OCCn1cc(-c2ccc3c(c2)CCC3=NO)c(-c2ccncc2)n1
0.852: fold change [1, 5]
active: viability [3, 12] 91.8% | viability [3, 13] 92.8% | viability [3, 17] 92.9% | viability [3, 19] 92.1% | viability [3, 28] 99% | viability [3, 32] 95.5% | viability [3, 33] 93.7% | viability [3, 36] 90.7% | viability [3, 37] 96.5% | viability [3, 40] 88.8% | viability [3, 41] 98%
0.407: z-score [2, 9]
inactive: fold change [1, 4] 1.01 | z-score [2, 8] -0.459 | viability [3, 10] 116% | viability [3, 11] 107% | viability [3, 14] 114% | viability [3, 15] 113% | viability [3, 16] 103% | viability [3, 18] 120% | viability [3, 20] 103% | viability [3, 21] 101% | viability [3, 22] 116% | viability [3, 23] 121% | viability [3, 24] 102% | viability [3, 25] 101% | viability [3, 26] 115% | viability [3, 27] 122% | viability [3, 29] 103% | viability [3, 30] 118% | viability [3, 31] 125% | viability [3, 34] 118% | viability [3, 35] 131% | viability [3, 38] 124% | viability [3, 39] 137%
7830: cell count [1, 6]
7730: cell count [1, 7]

C=C1C[C@@]2(O)O[C@@]3(CC2C(C)C)C(C)CC[C@@H]13 (stereo not given in full)
10100: cell count [1, 7]
0.924: fold change [1, 5]
0.387: z-score [2, 9]
9960: cell count [1, 6]
inactive: fold change [1, 4] 0.988 | z-score [2, 8] -0.407

CC(C)(Oc1ccc(Cl)cc1)C(=O)OCCOC(=O)c1cccnc1
inactive: fold change [1, 4] 0.919 | z-score [2, 8] -0.212
0.391: fold change [1, 5]
9330: cell count [1, 7]
-0.266: z-score [2, 9]
8570: cell count [1, 6]

CCC(=O)O[C@@]1(C(=O)CCl)[C@@H](C)C[C@H]2[C@@H]3CCC4=CC(=O)C=C[C@]4(C)[C@]3(F)[C@H](O)C[C@@]21C
-0.656: z-score [2, 9]
5560: cell count [1, 6]
inactive: fold change [1, 4] 0.838 | z-score [2, 8] -0.516
6630: cell count [1, 7]
0.869: fold change [1, 5]

CCOC(=O)c1cnc2ccc(-c3cncc(NS(=O)(=O)c4ccccc4)c3)cn12
0.323: fold change [1, 5]
0.8: z-score [2, 9]
active: viability [3, 11] 99.1% | viability [3, 13] 99.9% | viability [3, 17] 95.7% | viability [3, 21] 94.6% | viability [3, 25] 94.3% | viability [3, 26] 91.1% | viability [3, 27] 74.3% | viability [3, 28] 88.7% | viability [3, 29] 48.1% | viability [3, 30] 69.7% | viability [3, 31] 46.2% | viability [3, 32] 66.1% | viability [3, 33] 23.4% | viability [3, 34] 52.2% | viability [3, 35] 37% | viability [3, 36] 46.2% | viability [3, 37] 13.9% | viability [3, 38] 4.93% | viability [3, 39] 22.5% | viability [3, 40] 14.6% | viability [3, 41] 8.51%
1860: cell count [1, 7]
inactive: fold change [1, 4] 0.888 | z-score [2, 8] 0.296 | viability [3, 10] 115% | viability [3, 12] 102% | viability [3, 14] 121% | viability [3, 15] 102% | viability [3, 16] 101% | viability [3, 18] 129% | viability [3, 19] 105% | viability [3, 20] 107% | viability [3, 22] 122% | viability [3, 23] 112% | viability [3, 24] 102%
1650: cell count [1, 6]
